# Measurements as given in the supplement of paper PMC11732987, “Enantioselective OTUD7B fragment discovery through chemoproteomics screening and high-throughput optimisation” (Communications Chemistry, 2025).
# A number with no mark means an inactive call.
# What was measured:
# Assay in all cases: log2 ratio of Biotin-Ahx-Ub-VS probe labelling (fragment/DMSO); higher = less target engagement (more negative = stronger competition), active = hit call of the paper (q ≤ 0.05, log2 ratio ≤ -1)
# Conditions in all cases: compound concentration: 200 uM; treatment time: 3 h
# OTUD6B = target: T1, OTUD6B (UniProt Q8N6M0)
# T1 sequence (whole entry): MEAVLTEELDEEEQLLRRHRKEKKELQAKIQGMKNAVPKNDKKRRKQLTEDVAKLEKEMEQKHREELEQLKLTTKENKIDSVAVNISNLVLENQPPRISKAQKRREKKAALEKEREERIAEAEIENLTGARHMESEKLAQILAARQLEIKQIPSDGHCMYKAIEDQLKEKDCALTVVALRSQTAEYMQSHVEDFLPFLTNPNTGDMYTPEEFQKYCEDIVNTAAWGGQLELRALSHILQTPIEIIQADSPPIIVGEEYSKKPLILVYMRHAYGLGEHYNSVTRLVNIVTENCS
# How it was run: (§1)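 Global-median-normalised Spectronaut label-free quantities were compared by unpaired t-test, and values are average log2 ratios of fragment over vehicle. Only proteins with ≥2 unique peptides were used. HEK293T lysate (495 µg per sample) was treated in triplicate with fragment at 200 µM or vehicle for 3 h and then with Biotin-Ahx-Ub-VS at 0.5 µM final for 1 h. Labelled DUBs were then NeutrAvidin-enriched, digested with LysC and trypsin, and run by diaPASEF LC-MS/MS.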
# OTUD7B = target: T2, OTUD7B (UniProt Q6GQQ9)
# T2 sequence (whole entry): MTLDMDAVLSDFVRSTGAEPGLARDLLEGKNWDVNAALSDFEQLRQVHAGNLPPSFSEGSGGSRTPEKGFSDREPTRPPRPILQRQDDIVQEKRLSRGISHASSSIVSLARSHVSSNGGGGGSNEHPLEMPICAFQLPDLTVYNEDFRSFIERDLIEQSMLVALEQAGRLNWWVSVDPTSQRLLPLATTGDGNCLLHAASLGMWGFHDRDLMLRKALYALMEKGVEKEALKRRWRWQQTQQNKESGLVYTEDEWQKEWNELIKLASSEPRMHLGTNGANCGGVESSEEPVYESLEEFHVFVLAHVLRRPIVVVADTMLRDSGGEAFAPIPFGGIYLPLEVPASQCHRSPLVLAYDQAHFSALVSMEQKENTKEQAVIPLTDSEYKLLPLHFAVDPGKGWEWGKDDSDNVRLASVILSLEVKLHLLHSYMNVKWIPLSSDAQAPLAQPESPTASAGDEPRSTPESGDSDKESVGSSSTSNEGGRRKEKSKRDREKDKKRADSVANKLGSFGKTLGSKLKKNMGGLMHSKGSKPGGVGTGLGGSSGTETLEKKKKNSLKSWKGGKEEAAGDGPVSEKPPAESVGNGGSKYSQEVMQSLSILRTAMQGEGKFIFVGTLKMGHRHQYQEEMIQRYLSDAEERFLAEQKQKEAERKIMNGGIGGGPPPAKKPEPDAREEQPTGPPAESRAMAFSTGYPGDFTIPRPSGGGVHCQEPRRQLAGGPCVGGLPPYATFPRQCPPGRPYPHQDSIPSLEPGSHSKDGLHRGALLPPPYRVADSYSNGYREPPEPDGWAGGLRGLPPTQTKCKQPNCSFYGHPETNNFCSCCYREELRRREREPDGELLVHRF
# How it was run: as §1
# PRPF8 = PRPF8 (UniProt Q6P2Q9)
# How it was run: as §1
# PSMD7 = target: T3, PSMD7 (UniProt P51665)
# T3 sequence (whole entry): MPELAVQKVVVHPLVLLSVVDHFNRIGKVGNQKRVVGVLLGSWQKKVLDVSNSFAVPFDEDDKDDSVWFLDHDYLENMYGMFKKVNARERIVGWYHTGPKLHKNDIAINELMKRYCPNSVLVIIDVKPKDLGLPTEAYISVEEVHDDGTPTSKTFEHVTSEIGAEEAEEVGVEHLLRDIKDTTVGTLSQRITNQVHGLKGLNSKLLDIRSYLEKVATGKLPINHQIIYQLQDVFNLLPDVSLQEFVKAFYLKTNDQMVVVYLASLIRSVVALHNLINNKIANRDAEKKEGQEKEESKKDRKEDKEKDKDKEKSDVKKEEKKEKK
# How it was run: as §1
# UCHL1 = UCHL1 (UniProt P09936)
# How it was run: as §1
# UCHL3 = target: T4, UCHL3 (UniProt P15374)
# T4 sequence (whole entry): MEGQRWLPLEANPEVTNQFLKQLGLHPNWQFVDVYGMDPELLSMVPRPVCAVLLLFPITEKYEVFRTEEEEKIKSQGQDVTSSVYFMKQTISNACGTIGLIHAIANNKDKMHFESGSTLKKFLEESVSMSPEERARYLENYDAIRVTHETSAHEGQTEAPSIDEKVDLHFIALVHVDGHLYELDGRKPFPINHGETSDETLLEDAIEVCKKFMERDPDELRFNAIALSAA
# How it was run: as §1
# UCHL5 = target: T5, UCHL5 (UniProt Q9Y5K5)
# T5 sequence (whole entry): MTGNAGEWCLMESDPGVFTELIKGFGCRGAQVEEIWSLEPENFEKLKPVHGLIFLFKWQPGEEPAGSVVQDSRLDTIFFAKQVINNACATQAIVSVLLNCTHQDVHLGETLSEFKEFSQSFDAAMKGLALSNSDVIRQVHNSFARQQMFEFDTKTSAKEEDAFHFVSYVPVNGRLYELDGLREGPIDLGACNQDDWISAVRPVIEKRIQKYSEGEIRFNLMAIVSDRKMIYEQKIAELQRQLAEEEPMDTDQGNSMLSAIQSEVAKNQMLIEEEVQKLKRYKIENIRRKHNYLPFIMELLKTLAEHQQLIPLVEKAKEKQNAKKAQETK
# How it was run: as §1
# USP10 = USP10 (UniProt Q14694)
# How it was run: as §1
# USP15 = target: T6, USP15 (UniProt Q9Y4E8)
# T6 sequence (whole entry): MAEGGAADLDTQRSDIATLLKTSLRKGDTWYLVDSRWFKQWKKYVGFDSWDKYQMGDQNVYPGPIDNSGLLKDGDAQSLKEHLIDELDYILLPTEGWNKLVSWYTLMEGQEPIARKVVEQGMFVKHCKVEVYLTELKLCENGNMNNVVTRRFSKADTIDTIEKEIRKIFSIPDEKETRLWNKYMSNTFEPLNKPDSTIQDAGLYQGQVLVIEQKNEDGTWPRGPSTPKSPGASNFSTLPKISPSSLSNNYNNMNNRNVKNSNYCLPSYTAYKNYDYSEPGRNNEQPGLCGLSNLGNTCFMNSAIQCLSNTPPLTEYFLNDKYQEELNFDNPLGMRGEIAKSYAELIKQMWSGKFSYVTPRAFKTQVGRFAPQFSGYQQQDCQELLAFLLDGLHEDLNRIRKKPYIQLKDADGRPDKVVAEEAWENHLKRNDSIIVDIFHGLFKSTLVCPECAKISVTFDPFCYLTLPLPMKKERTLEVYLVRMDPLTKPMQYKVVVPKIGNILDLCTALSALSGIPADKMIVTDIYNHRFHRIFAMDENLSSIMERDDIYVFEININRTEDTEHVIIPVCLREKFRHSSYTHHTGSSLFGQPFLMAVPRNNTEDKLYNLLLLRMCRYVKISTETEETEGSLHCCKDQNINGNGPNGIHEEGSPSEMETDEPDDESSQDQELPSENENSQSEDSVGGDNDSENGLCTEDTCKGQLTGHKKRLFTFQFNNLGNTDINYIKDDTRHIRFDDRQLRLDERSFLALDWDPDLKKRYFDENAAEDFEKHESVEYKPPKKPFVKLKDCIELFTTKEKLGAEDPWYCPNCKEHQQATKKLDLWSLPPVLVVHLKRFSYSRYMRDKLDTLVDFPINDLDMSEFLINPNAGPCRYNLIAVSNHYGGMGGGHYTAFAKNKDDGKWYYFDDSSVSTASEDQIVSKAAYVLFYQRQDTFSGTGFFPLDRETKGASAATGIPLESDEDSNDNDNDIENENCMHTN
# How it was run: as §1
# UCHL1, sequence (P09936 whole entry, looked up): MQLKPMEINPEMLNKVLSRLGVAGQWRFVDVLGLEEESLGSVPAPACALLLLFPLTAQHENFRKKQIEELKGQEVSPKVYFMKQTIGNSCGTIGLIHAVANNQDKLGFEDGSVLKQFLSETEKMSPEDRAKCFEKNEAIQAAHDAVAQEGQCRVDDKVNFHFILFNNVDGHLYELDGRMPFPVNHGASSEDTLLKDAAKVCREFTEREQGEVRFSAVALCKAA
# USP10, sequence (Q14694 whole entry): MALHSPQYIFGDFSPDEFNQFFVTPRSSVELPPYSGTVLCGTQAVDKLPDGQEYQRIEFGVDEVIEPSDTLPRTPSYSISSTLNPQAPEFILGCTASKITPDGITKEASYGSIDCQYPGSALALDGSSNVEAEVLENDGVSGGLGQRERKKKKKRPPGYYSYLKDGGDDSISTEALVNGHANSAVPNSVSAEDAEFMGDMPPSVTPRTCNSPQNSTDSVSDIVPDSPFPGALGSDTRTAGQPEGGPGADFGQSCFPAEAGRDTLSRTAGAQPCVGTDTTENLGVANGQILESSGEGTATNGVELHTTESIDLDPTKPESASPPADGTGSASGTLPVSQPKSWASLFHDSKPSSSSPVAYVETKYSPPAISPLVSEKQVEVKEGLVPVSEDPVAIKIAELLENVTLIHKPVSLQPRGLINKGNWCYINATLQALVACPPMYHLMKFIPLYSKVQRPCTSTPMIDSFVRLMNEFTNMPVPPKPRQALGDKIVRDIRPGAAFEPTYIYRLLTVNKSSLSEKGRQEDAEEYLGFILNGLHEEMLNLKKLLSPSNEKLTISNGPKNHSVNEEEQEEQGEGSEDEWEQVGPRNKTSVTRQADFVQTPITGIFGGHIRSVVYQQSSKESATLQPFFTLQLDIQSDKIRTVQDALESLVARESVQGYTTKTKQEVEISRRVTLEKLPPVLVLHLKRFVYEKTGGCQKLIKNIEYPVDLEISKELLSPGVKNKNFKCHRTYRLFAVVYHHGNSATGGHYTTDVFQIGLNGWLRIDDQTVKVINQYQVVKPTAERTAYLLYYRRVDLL
smiles,measurement,setting,value
O=C(CCl)N1CCN(C(=O)Nc2ccccc2)CC1,log2 ratio of Biotin-Ahx-Ub-VS probe labelling,OTUD6B,0.0713
same,log2 ratio of Biotin-Ahx-Ub-VS probe labelling,OTUD7B,-0.112
same,log2 ratio of Biotin-Ahx-Ub-VS probe labelling,PRPF8,-0.00577
same,log2 ratio of Biotin-Ahx-Ub-VS probe labelling,PSMD7,0.0846
same,log2 ratio of Biotin-Ahx-Ub-VS probe labelling,UCHL1,-1.33 (active)
same,log2 ratio of Biotin-Ahx-Ub-VS probe labelling,UCHL3,-0.441
same,log2 ratio of Biotin-Ahx-Ub-VS probe labelling,UCHL5,0.033
same,log2 ratio of Biotin-Ahx-Ub-VS probe labelling,USP10,-0.135
same,log2 ratio of Biotin-Ahx-Ub-VS probe labelling,USP15,-0.101
